Source: PubChem BioAssay AID1159580 (chemical genetic matrix, 2015)
The whole screen tested about 5,500 compounds, of which about 2,000 (36%) were called active. Another 18% or so got no clear call; they are omitted. Rule as the data show it: active = normalized growth mostly below about 0.91 (no sharp cut-off); inconclusive = no clear call, values can overlap the other calls; inactive = mostly above about 0.92. The list shows a part of the results.

Assay: chemical genetic growth profiling, strain panel (AID 1159580);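 also: tested at 20 µM; growth read once vehicle control cultures reached saturation at 30 °C; 1 = growth at the plate median or of vehicle wells; lower values mean less growth of the strain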
Settings: S. cerevisiae deletion strains, growth OD
[1] = locus YAR019C, strain CDC15, active compounds read low
[2] = locus YBL105C, strain PKC1, active compounds read low
[3] = locus YBR135W, strain CKS1, active compounds read low
[4] = locus YBR136W, strain MEC1, active compounds read low
[5] = locus YBR160W, strain CDC28, active compounds read low
[6] = locus YDL017W, strain CDC7, active compounds read low
[7] = locus YDL028C, strain MPS1, active compounds read low
[8] = locus YDL101C, strain DUN1, active compounds read low
[9] = locus YDL108W, strain KIN28, active compounds read low
[10] = locus YDL132W, strain cdc53, active compounds read low
[11] = locus YDL214C, strain PRR2, active compounds read low
[12] = locus YDR052C, strain DBF4, active compounds read low
[13] = locus YDR054C, strain cdc34, active compounds read low
[14] = locus YDR226W, strain ADK1, active compounds read low
[15] = locus YDR477W, strain SNF1, active compounds read low
[16] = locus YER123W, strain YCK3, active compounds read low
[17] = locus YER133W, strain GLC7, active compounds read low
[18] = locus YFL009W, strain cdc4, active compounds read low
[19] = locus YFL029C, strain CAK1, active compounds read low
[20] = locus YFR003C, strain YPI1, active compounds read low
[21] = locus YFR019W, strain FAB1, active compounds read low
[22] = locus YFR028C, strain CDC14, active compounds read low
[23] = locus YGR040W, strain KSS1, active compounds read low
[24] = locus YGR052W, strain FMP48, active compounds read low
[25] = locus YGR092W, strain DBF2, active compounds read low
[26] = locus YHR030C, strain SLT2, active compounds read low
[27] = locus YHR079C, strain IRE1, active compounds read low
[28] = locus YHR082C, strain KSP1, active compounds read low
[29] = locus YHR205W, strain SCH9, active compounds read low
[30] = locus YIL147C, strain SLN1, active compounds read low
[31] = locus YJL095W, strain BCK1, active compounds read low
[32] = locus YJL128C, strain PBS2, active compounds read low
[33] = locus YJL157C, strain FAR1, active compounds read low
[34] = locus YJR016C, strain ILV3, active compounds read low
[35] = locus YJR066W, strain TOR1 (second series), active compounds read low
[36] = locus YJR066W, strain TOR1, active compounds read low
[37] = locus YKL048C, strain ELM1, active compounds read low
[38] = locus YKL067W, strain YNK1, active compounds read low
[39] = locus YKL101W, strain HSL1, active compounds read low
[40] = locus YKL193C, strain SDS22, active compounds read low
[41] = locus YKL203C, strain TOR2, active compounds read low
[42] = locus YLR113W, strain HOG1, active compounds read low
[43] = locus YLR133W, strain CKI1, active compounds read low
[44] = locus YLR403W, strain SFP1, active compounds read low
[45] = locus YML070W, strain DAK1, active compounds read low
[46] = locus YMR001C, strain CDC5, active compounds read low
[47] = locus YMR205C, strain PFK2 (second series), active compounds read low
[48] = locus YMR277W, strain FCP1, active compounds read low
[49] = locus YNL006W, strain LST8, active compounds read low
[50] = locus YNL020C, strain ARK1, active compounds read low
[51] = locus YNL161W, strain CBK1, active compounds read low
[52] = locus YNL183C, strain NPR1, active compounds read low
[53] = locus YNL207W, strain RIO2, active compounds read low
[54] = locus YNL222W, strain SSU72, active compounds read low
[55] = locus YNL307C, strain MCK1 (second series), active compounds read low
[56] = locus YOL078W, strain AVO1, active compounds read low
[57] = locus YOL136C, strain PFK27, active compounds read low
[58] = locus YOR061W, strain CKA2, active compounds read low
[59] = locus YOR119C, strain RIO1, active compounds read low
[60] = locus YOR231W, strain MKK1, active compounds read low
[61] = locus YOR329C, strain SCD5, active compounds read low
[62] = locus YPL031C, strain PHO85, active compounds read low
[63] = locus YPL153C, strain RAD53, active compounds read low
[64] = locus YPL204W, strain HRR25, active compounds read low
[65] = locus YPL209C, strain IPL1, active compounds read low
[66] = locus YPL256C, strain CLN2, active compounds read low
[67] = locus YPR025C, strain CCL1, active compounds read low
[68] = locus YPR106W, strain ISR1, active compounds read low
[69] = locus YPR111W, strain DBF20, active compounds read low
[70] = strain NNK1, active compounds read low
[71] = strain TSCII, active compounds read low

Measured: normalized growth

CS(=NC(=O)c1cccc(Cl)c1)c1ccc(OC(=O)c2ccc(Cl)cc2)cc1 (stereo not given)
inactive: [1] 0.969 | [2] 0.966 | [3] 0.97 | [4] 0.966 | [5] 0.967 | [6] 0.968 | [7] 0.964 | [8] 0.972 | [9] 0.964 | [10] 0.958 | [11] 0.958 | [12] 0.954 | [13] 0.967 | [14] 0.966 | [15] 0.972 | [16] 0.924 | [17] 0.95 | [18] 0.966 | [19] 0.966 | [20] 0.968 | [21] 0.943 | [22] 0.966 | [23] 0.96 | [24] 0.98 | [25] 0.981 | [26] 1.08 | [27] 1.1 | [28] 1.06 | [29] 1 | [30] 0.958 | [31] 0.946 | [32] 0.944 | [33] 0.949 | [34] 0.969 | [35] 0.983 | [36] 1.05 | [37] 0.945 | [38] 0.949 | [39] 0.935 | [40] 0.964 | [41] 1.02 | [42] 0.876 | [43] 0.952 | [44] 1 | [45] 0.94 | [46] 0.964 | [47] 0.934 | [48] 0.968 | [49] 0.979 | [50] 0.949 | [51] 0.971 | [52] 1.01 | [53] 0.964 | [54] 0.97 | [55] 0.982 | [56] 0.959 | [57] 0.936 | [58] 0.926 | [59] 1.01 | [60] 0.909 | [61] 0.969 | [62] 0.941 | [63] 0.968 | [64] 0.952 | [65] 0.974 | [66] 1.06 | [67] 0.968 | [68] 0.974 | [69] 0.975 | [70] 0.972 | [71] 0.965

CCOc1ccc(/C=C(\C#N)c2cccc(Cl)c2)cc1
inactive: locus YAL013W, strain DEP1, active compounds read low 0.992 | locus YBR229C, strain ROT2, active compounds read low 0.995 | locus YCL061C, strain MRC1, active compounds read low 1.01 | [8] 1.01 | locus YDR150W, strain NUM1, active compounds read low 0.975 | locus YEL061C, strain CIN8, active compounds read low 0.955 | locus YGR078C, strain PAC10, active compounds read low 0.979 | [26] 0.694 | locus YHR087W, strain rtc3, active compounds read low 0.97 | locus YJL187C, strain SWE1, active compounds read low 1.01 | locus YJR043C, strain POL32, active compounds read low 1 | locus YJR075W, strain HOC1, active compounds read low 0.967 | locus YLR039C, strain RIC1, active compounds read low 0.892 | locus YLR058C, strain SHM2 (second series), active compounds read low 0.982 | locus YLR262C, strain YPT6, active compounds read low 0.952 | locus YML094W, strain GIM5, active compounds read low 0.927 | locus YMR219W, strain ESC1, active compounds read low 0.99 | locus YMR263W, strain SAP30, active compounds read low 0.987 | locus YNL153C, strain GIM3, active compounds read low 1.01 | locus YNL298W, strain CLA4 (second series), active compounds read low 0.936 | locus YNL322C, strain KRE1, active compounds read low 0.975 | locus YNR030W, strain Alg12, active compounds read low 0.928 | locus YPL055C, strain LGE1, active compounds read low 0.95 | locus YPL241C, strain CIN2, active compounds read low 0.933 | locus YPR135W, strain CTF4, active compounds read low 0.987
active: locus YDL134C, strain PPH21, active compounds read low 0.915 | locus YLR085C, strain ARP6, active compounds read low 0.723 | locus YMR307W, strain GAS1, active compounds read low 0.645

CC(C)(C)CN/C(C#N)=C(/C#N)NCc1cccc(Cl)c1
inactive: [1] 0.993 | [2] 0.991 | [3] 0.98 | [4] 0.991 | [5] 0.991 | [6] 0.994 | [7] 0.993 | [8] 0.982 | [9] 0.997 | [10] 0.987 | [11] 0.991 | [12] 0.996 | [13] 0.991 | [14] 0.973 | [15] 0.988 | [16] 0.947 | [17] 0.988 | [18] 0.988 | [19] 0.992 | [20] 0.991 | [21] 0.99 | [22] 0.983 | [23] 0.966 | [24] 0.947 | [25] 0.871 | [26] 0.977 | [27] 0.995 | [28] 1.01 | [29] 0.896 | [30] 1 | [31] 0.883 | [32] 0.95 | [33] 0.982 | [34] 0.987 | [35] 0.97 | [36] 1 | [37] 0.986 | [38] 0.977 | [39] 0.954 | [40] 0.984 | [41] 1.04 | [42] 0.915 | [43] 0.974 | [44] 0.941 | [45] 0.965 | [46] 0.995 | [47] 0.973 | [48] 0.992 | [49] 0.978 | [50] 0.974 | [51] 0.984 | [52] 0.945 | [53] 0.98 | [54] 0.984 | [55] 0.877 | [56] 0.981 | [57] 0.955 | [58] 1 | [59] 1.04 | [60] 0.931 | [61] 0.99 | [62] 0.99 | [63] 0.988 | [64] 0.967 | [65] 0.982 | [66] 1.08 | [67] 0.986 | [68] 0.989 | [69] 0.964 | [70] 0.987 | [71] 0.985
